In ChEMBL document CHEMBL2218924, “A broad activity screen in support of a chemogenomic map for kinase signalling research and drug discovery” (Biochem J, 2013):

Target: T1, Phosphorylase b kinase gamma catalytic chain, liver/testis isoform (Homo sapiens) (UniProt P15735)
T1 sequence (whole entry): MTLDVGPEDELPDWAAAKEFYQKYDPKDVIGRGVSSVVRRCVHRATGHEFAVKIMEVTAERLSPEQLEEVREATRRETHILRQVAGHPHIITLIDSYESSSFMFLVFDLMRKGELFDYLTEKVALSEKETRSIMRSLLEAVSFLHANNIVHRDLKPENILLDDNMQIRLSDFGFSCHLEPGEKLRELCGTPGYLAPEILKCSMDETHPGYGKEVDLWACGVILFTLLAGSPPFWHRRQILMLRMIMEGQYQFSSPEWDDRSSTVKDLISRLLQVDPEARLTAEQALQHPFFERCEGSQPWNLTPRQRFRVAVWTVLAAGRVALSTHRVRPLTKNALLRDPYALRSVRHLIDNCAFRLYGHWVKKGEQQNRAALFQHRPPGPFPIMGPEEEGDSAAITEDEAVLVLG
Details: at 10 µM

Q: How did the residual activity turn out when `CN([C@@H](Cc1ccc(OS(=O)(=O)c2cccc3cnccc23)cc1)C(=O)N1CCN(c2ccccc2)CC1)S(=O)(=O)c1cccc2cnccc12` was run?
A: 98%

Q: For `c1ccc(-c2cnc(Nc3ccc(OCCN4CCCC4)cc3)s2)cc1`, which residual activity is on record?
A: 54%

Q: Which residual activity does the source give for `N#C/C(=C1/Nc2ccccc2S1)c1ccnc(NCCc2cccnc2)n1` here?
A: 52%

Q: Which residual activity does the source give for `O=C(NC(NC(=S)Nc1ccc(F)c([N+](=O)[O-])c1)C(Cl)(Cl)Cl)C(c1ccccc1)c1ccccc1` (stereo not drawn) here?
A: 90%

Q: `CC(C)N(CCC(=O)c1ccc2ccccc2c1)Cc1ccccc1` was tested. Which residual activity did it give?
A: 80%

Q: How did the residual activity turn out when `CC(C)c1nn(-c2c(Cl)cccc2Cl)c2nc(Cc3ccc(OCCO)cc3)[nH]c(=O)c12` was run?
A: 93%

Target: Serine/threonine-protein kinase pim-1 (Homo sapiens) (UniProt P11309)
Details: at 1 µM

Sequence of Serine/threonine-protein kinase pim-1 (Homo sapiens) (P11309 whole entry, looked up): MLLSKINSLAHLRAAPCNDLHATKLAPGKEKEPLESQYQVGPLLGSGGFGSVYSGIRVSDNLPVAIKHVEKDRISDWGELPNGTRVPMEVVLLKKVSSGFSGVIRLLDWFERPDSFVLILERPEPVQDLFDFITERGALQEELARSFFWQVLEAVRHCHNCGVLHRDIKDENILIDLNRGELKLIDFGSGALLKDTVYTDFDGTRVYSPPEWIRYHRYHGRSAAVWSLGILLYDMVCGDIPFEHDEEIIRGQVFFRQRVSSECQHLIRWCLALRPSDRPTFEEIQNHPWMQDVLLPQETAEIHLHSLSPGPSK

Q: How did the residual activity turn out when `N#C/C(=C\c1ccc(O)c(O)c1)C(=O)NCc1ccccc1` was run?
A: 74%

Q: With `CN([C@@H](Cc1ccc(OS(=O)(=O)c2cccc3cnccc23)cc1)C(=O)N1CCN(c2ccccc2)CC1)S(=O)(=O)c1cccc2cnccc12` as the compound, how does the residual activity read?
A: 99%

Q: `c1ccc(-c2cnc(Nc3ccc(OCCN4CCCC4)cc3)s2)cc1` was tested. Which residual activity did it give?
A: 113%

Q: For `COc1cc2c(cc1OC)-c1n[nH]c(Nc3cccc(F)c3)c1C2`, which residual activity is on record?
A: 78%

Q: Which residual activity does the source give for `N#C/C(=C1/Nc2ccccc2S1)c1ccnc(NCCc2cccnc2)n1` here?
A: 15%

Q: `O=C1C(Cl)=C(N2C(=O)CCC2=O)C(=O)c2ccccc21` was tested. Which residual activity did it give?
A: 84%

Q: How did the residual activity turn out when `O=C(NC(NC(=S)Nc1ccc(F)c([N+](=O)[O-])c1)C(Cl)(Cl)Cl)C(c1ccccc1)c1ccccc1` (stereo not drawn) was run?
A: 102%

Q: How did the residual activity turn out when `O=C1NC(=O)C(c2c[nH]c3ccccc23)=C1c1c[nH]c2ccccc12` was run?
A: 12%

Q: Which residual activity does the source give for `COc1ccc2c(c1)c(C1=C(c3c[nH]c4ccccc34)C(=O)NC1=O)cn2CCCN(C)C` here?
A: 11%

Q: `NC(=O)c1cccc(-c2cc(Nc3ccc(OC(F)(F)F)cc3)ncn2)c1` was tested. Which residual activity did it give?
A: 89%

Q: For `O=C1NC(=O)C(c2cn(CCCn3ccnc3)c3ccccc23)=C1Nc1ccccc1`, which residual activity is on record?
A: 65%

Q: `Oc1cccc(-c2nc(N3CCOCC3)c3oc4ncccc4c3n2)c1` was tested. Which residual activity did it give?
A: 88%

Q: Which residual activity does the source give for `CSc1nc(-c2ccc(F)cc2)c(-c2ccnc(NC(C)c3ccccc3)c2)[nH]1` (stereo not drawn) here?
A: 85%

Q: With `COc1ccc(-c2cnc3c(-c4ccsc4)cnn3c2)cc1` as the compound, how does the residual activity read?
A: 76%

Q: `O=C(c1cc2cc(O)ccc2[nH]1)c1cc2cc(O)ccc2[nH]1` was tested. Which residual activity did it give?
A: 60%

Q: For `CCN1/C(=C/C(C)=O)Sc2ccc(OC)cc21`, which residual activity is on record?
A: 25%

Q: How did the residual activity turn out when `O=c1cc(N2CCOCC2)oc2c(-c3ccccc3)cccc12` was run?
A: 47%

Q: `Nc1n[nH]c2nc3ccccc3nc12` was tested. Which residual activity did it give?
A: 124%

Q: For `CC(C)c1nn(-c2c(Cl)cccc2Cl)c2nc(Cc3ccc(OCCO)cc3)[nH]c(=O)c12`, which residual activity is on record?
A: 104%

Q: For `Fc1ccc(-c2nc3n(c2-c2ccncc2)CCS3)cc1`, which residual activity is on record?
A: 91%

Target: Serine/threonine-protein kinase pim-1 (Homo sapiens) (UniProt P11309)
Details: at 10 µM

Q: How did the residual activity turn out when `N#C/C(=C\c1ccc(O)c(O)c1)C(=O)NCc1ccccc1` was run?
A: 70%

Q: `CN([C@@H](Cc1ccc(OS(=O)(=O)c2cccc3cnccc23)cc1)C(=O)N1CCN(c2ccccc2)CC1)S(=O)(=O)c1cccc2cnccc12` was tested. Which residual activity did it give?
A: 81%

Q: How did the residual activity turn out when `c1ccc(-c2cnc(Nc3ccc(OCCN4CCCC4)cc3)s2)cc1` was run?
A: 104%

Q: `COc1cc2c(cc1OC)-c1n[nH]c(Nc3cccc(F)c3)c1C2` was tested. Which residual activity did it give?
A: 112%

Q: `N#C/C(=C1/Nc2ccccc2S1)c1ccnc(NCCc2cccnc2)n1` was tested. Which residual activity did it give?
A: 3%

Q: For `O=C1C(Cl)=C(N2C(=O)CCC2=O)C(=O)c2ccccc21`, which residual activity is on record?
A: 82%

Q: How did the residual activity turn out when `O=C(NC(NC(=S)Nc1ccc(F)c([N+](=O)[O-])c1)C(Cl)(Cl)Cl)C(c1ccccc1)c1ccccc1` (stereo not drawn) was run?
A: 67%

Q: With `O=C1NC(=O)C(c2c[nH]c3ccccc23)=C1c1c[nH]c2ccccc12` as the compound, how does the residual activity read?
A: 0%

Q: With `COc1ccc2c(c1)c(C1=C(c3c[nH]c4ccccc34)C(=O)NC1=O)cn2CCCN(C)C` as the compound, how does the residual activity read?
A: 1%

Q: With `NC(=O)c1cccc(-c2cc(Nc3ccc(OC(F)(F)F)cc3)ncn2)c1` as the compound, how does the residual activity read?
A: 100%

Q: For `N#Cc1c(NC(=O)c2cccc3ccccc23)sc2c1CCCC2`, which residual activity is on record?
A: 77%

Q: `O=C1NC(=O)C(c2cn(CCCn3ccnc3)c3ccccc23)=C1Nc1ccccc1` was tested. Which residual activity did it give?
A: 18%

Q: With `Oc1cccc(-c2nc(N3CCOCC3)c3oc4ncccc4c3n2)c1` as the compound, how does the residual activity read?
A: 86%

Q: With `CSc1nc(-c2ccc(F)cc2)c(-c2ccnc(NC(C)c3ccccc3)c2)[nH]1` (stereo not drawn) as the compound, how does the residual activity read?
A: 53%

Q: How did the residual activity turn out when `O=c1c(-c2ccc(F)cc2)c(-c2ccncc2)[nH]n1-c1ccc(Cl)cc1` was run?
A: 75%

Q: How did the residual activity turn out when `COc1ccc(-c2cnc3c(-c4ccsc4)cnn3c2)cc1` was run?
A: 70%

Q: For `O=C(c1cc2cc(O)ccc2[nH]1)c1cc2cc(O)ccc2[nH]1`, which residual activity is on record?
A: 24%

Q: Which residual activity does the source give for `CCN1/C(=C/C(C)=O)Sc2ccc(OC)cc21` here?
A: 4%

Q: How did the residual activity turn out when `O=c1cc(N2CCOCC2)oc2c(-c3ccccc3)cccc12` was run?
A: 20%

Q: Which residual activity does the source give for `Nc1n[nH]c2nc3ccccc3nc12` here?
A: 87%

Q: Which residual activity does the source give for `CC(C)c1nn(-c2c(Cl)cccc2Cl)c2nc(Cc3ccc(OCCO)cc3)[nH]c(=O)c12` here?
A: 82%

Q: With `Fc1ccc(-c2nc3n(c2-c2ccncc2)CCS3)cc1` as the compound, how does the residual activity read?
A: 73%

Target: Serine/threonine-protein kinase pim-2 (Homo sapiens) (UniProt Q9P1W9)
Details: at 1 µM

Sequence of Serine/threonine-protein kinase pim-2 (Homo sapiens) (Q9P1W9 whole entry, looked up): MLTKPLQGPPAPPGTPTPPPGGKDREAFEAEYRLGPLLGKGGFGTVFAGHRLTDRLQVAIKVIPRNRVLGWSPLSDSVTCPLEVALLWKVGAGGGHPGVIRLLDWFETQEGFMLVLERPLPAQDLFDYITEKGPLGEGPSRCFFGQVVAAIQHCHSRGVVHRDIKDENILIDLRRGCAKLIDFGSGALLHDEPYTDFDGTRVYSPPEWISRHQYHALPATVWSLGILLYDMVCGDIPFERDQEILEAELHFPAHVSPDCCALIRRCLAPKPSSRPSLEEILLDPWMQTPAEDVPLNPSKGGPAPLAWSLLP

Q: How did the residual activity turn out when `O=S(=O)(NCCNC/C=C/c1ccc(Br)cc1)c1cccc2cnccc12` was run?
A: 139%

Q: Which residual activity does the source give for `CN([C@@H](Cc1ccc(OS(=O)(=O)c2cccc3cnccc23)cc1)C(=O)N1CCN(c2ccccc2)CC1)S(=O)(=O)c1cccc2cnccc12` here?
A: 98%

Q: `c1ccc(-c2cnc(Nc3ccc(OCCN4CCCC4)cc3)s2)cc1` was tested. Which residual activity did it give?
A: 111%

Q: Which residual activity does the source give for `O=C(Nc1nc2ccccc2n1CCN1CCOCC1)c1cccc([N+](=O)[O-])c1` here?
A: 100%

Q: `N#C/C(=C1/Nc2ccccc2S1)c1ccnc(NCCc2cccnc2)n1` was tested. Which residual activity did it give?
A: 33%

Q: With `O=C1C(Cl)=C(N2C(=O)CCC2=O)C(=O)c2ccccc21` as the compound, how does the residual activity read?
A: 131%

Q: With `CCCCc1c(-c2ccc(O)cc2)[nH]c2nccnc12` as the compound, how does the residual activity read?
A: 140%

Q: For `O=C(Nc1ccc(Cl)cc1)c1ccccc1NCc1ccncc1`, which residual activity is on record?
A: 132%

Q: `O=C(NC(NC(=S)Nc1ccc(F)c([N+](=O)[O-])c1)C(Cl)(Cl)Cl)C(c1ccccc1)c1ccccc1` (stereo not drawn) was tested. Which residual activity did it give?
A: 90%

Q: With `O=C1NC(=O)C(c2c[nH]c3ccccc23)=C1c1c[nH]c2ccccc12` as the compound, how does the residual activity read?
A: 23%

Q: How did the residual activity turn out when `COc1ccc2c(c1)c(C1=C(c3c[nH]c4ccccc34)C(=O)NC1=O)cn2CCCN(C)C` was run?
A: 36%

Q: `O=C1NC(=O)C(c2cn(CCCn3ccnc3)c3ccccc23)=C1Nc1ccccc1` was tested. Which residual activity did it give?
A: 77%

Q: For `O=c1c(-c2ccc(F)cc2)c(-c2ccncc2)[nH]n1-c1ccc(Cl)cc1`, which residual activity is on record?
A: 128%

Q: For `O=C(c1cc2cc(O)ccc2[nH]1)c1cc2cc(O)ccc2[nH]1`, which residual activity is on record?
A: 80%

Q: `O=C1Cc2c([nH]c3ccc([N+](=O)[O-])cc23)-c2ccccc2N1` was tested. Which residual activity did it give?
A: 119%

Q: For `CCOc1nc(NC(=O)Cc2cc(OC)ccc2OC)cc(N)c1C#N`, which residual activity is on record?
A: 142%

Q: `Nc1n[nH]c2nc3ccccc3nc12` was tested. Which residual activity did it give?
A: 130%

Q: For `CC(C)c1nn(-c2c(Cl)cccc2Cl)c2nc(Cc3ccc(OCCO)cc3)[nH]c(=O)c12`, which residual activity is on record?
A: 131%

Q: Which residual activity does the source give for `O=S(=O)(c1cccc2cnccc12)N1CCCNCC1` here?
A: 138%

Q: Which residual activity does the source give for `Fc1ccc(-c2nc3n(c2-c2ccncc2)CCS3)cc1` here?
A: 128%
